Source: the supplement of paper PMC12669032
Several values for one entry are separate records, joined by “and”; a condition that tells them apart may be missing. Equal values may be shown once. A number with no mark means an inactive call.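 How the source made its calls: active = AUC reduced over 20% with Padj below 0.05 in at least 2 of 3 replicates; inactive = otherwise.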

How the values were obtained:
Experiment in all cases: growth AUC relative to DMSO control (median of replicates) (fraction); higher = more growth (less inhibition), active = hit call of the paper
Conditions in all cases: 20 µM; 24 h
Akkermansia muciniphila = tested on: Akkermansia muciniphila
Outline: (§1)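 Gut bacterial monocultures in mGAM were treated with 20 µM compound (1% DMSO) and grown anaerobically at 37 °C in round-bottom 96-well plates from OD600 0.05. OD600 was read hourly for 24 h, with the minimum OD set to 0. Area under the growth curve was normalised to the plate median of solvent-only wells, or to row and column medians on the industrial chemical plate. Each value is the median of three biological replicates, each grown on a separate day.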

Bacteroides caccae = tested on: Bacteroides caccae
Outline: as §1

Bacteroides clarus = tested on: Bacteroides clarus
Outline: as §1

Bacteroides dorei = tested on: Bacteroides dorei
Outline: as §1

Bacteroides stercoris = tested on: Bacteroides stercoris
Outline: as §1

[1] = tested on: Bacteroides thetaiotaomicron
Outline: as §1

Bacteroides uniformis = tested on: Bacteroides uniformis
Outline: as §1

[2] = tested on: Bifidobacterium longum subsp. longum
Outline: as §1

Clostridium difficile = tested on: Clostridium difficile
Outline: as §1

Collinsella aerofaciens = tested on: Collinsella aerofaciens
Outline: as §1

Coprococcus comes = tested on: Coprococcus comes
Outline: as §1

Escherichia coli ED1a = tested on: Escherichia coli ED1a
Outline: as §1

Escherichia coli IAI1 = tested on: Escherichia coli IAI1
Outline: as §1

Eubacterium rectale = tested on: Eubacterium rectale
Outline: as §1

[3] = tested on: Fusobacterium nucleatum subsp. animalis
Outline: as §1

Lactobacillus gasseri = tested on: Lactobacillus gasseri
Outline: as §1

Lactobacillus paracasei = tested on: Lactobacillus paracasei
Outline: as §1

Odoribacter splanchnicus = tested on: Odoribacter splanchnicus
Outline: as §1

[4] = tested on: Parabacteroides distasonis
Outline: as §1

Parabacteroides merdae = tested on: Parabacteroides merdae
Outline: as §1

Row | Structure (SMILES) | growth AUC (Akkermansia muciniphila) | growth AUC (Bacteroides caccae) | growth AUC (Bacteroides clarus) | growth AUC (Bacteroides dorei) | growth AUC (Bacteroides stercoris) | growth AUC [1] | growth AUC (Bacteroides uniformis) | growth AUC [2] | growth AUC (Clostridium difficile) | growth AUC (Collinsella aerofaciens) | growth AUC (Coprococcus comes) | growth AUC (Escherichia coli ED1a) | growth AUC (Escherichia coli IAI1) | growth AUC (Eubacterium rectale) | growth AUC [3] | growth AUC (Lactobacillus gasseri) | growth AUC (Lactobacillus paracasei) | growth AUC (Odoribacter splanchnicus) | growth AUC [4] | growth AUC (Parabacteroides merdae)
1 | O=C(O)C1(O)c2ccccc2-c2ccc(Cl)cc21 (stereo not given) | 0.865 | 0.979 | 0.935 | 1.08 | 1.04 | 0.958 | 0.984 | 0.936 | 0.993 | 1.03 | 0.972 | 0.998 | 0.975 | 0.947 | 0.982 | 1.05 | 0.997 | 1.01 | 0.979 | 0.987
2 | Cc1c(COC(=O)[C@@H]2[C@H](/C=C(\Cl)C(F)(F)F)C2(C)C)cccc1-c1ccccc1 | 0.924 | 0.971 | 0.998 | 1.01 | 0.972 | 0.974 | 1.01 | 0.923 | 1.02 | 0.928 | 1.03 | 1.02 | 1.02 | 0.938 | 1.07 | 0.862 | 0.982 | 1.03 | 1.01 | 0.965
3 | CCOP(=S)(OCC)Oc1cc(Cl)c(SC)cc1Cl | 1.01 | 0.997 | 0.979 | 0.999 | 1.11 | 0.992 | 0.989 | 0.981 | 1.05 | 1.01 | 1.02 | 0.999 | 0.977 | 0.897 | 1.03 | 0.981 | 0.995 | 1.12 | 1.01 | 0.926
4 | COC(=O)/C=C(/C)OP(=O)(OC)OC | 1.05 and 1.08 | 0.952 and 0.906 | 1.02 and 1.08 | 0.879 and 1.01 | 0.938 and 1.2 | 0.992 and 0.984 | 0.981 and 0.997 | 1 and 1.06 | 0.956 and 1.01 | 0.959 and 0.989 | 1.02 and 1.04 | 1.01 and 1.05 | 0.997 and 1.04 | 1.03 and 1.05 | 1.03 and 1.22 | 0.973 and 1.01 | 0.956 and 1.04 | 1.09 and 0.835 | 0.972 and 0.999 | 1 and 1.05
5 | CC(C)OC(=O)C(O)(c1ccc(Br)cc1)c1ccc(Br)cc1 | 0.997 | 0.883 | 0.779 (active) | 0.933 | 0.239 (active) | 0.93 | 0.923 | 0.96 | 0.982 | 0.928 | 0.905 | 1.01 | 1.01 | 0.912 | 1.01 | 0.918 | 0.981 | 1.05 | 0.854 | 0.868
6 | Oc1ccc(Cl)cc1Cl | 1.15 | 0.802 | 0.979 | 0.893 | 0.938 | 0.936 | 0.913 | 1.05 | 0.946 | 0.909 | 1.01 | 0.974 | 0.979 | 1.13 | 0.93 | 0.769 | 1.01 | 0.969 | 0.967 | 0.853
7 | O=C1C=C(N(Cc2ccc(Cl)nc2)CC(F)F)CO1 | 0.98 | 0.991 | 0.991 | 0.977 | 1.25 | 1.01 | 0.997 | 1.01 | 0.978 | 0.994 | 1.02 | 0.971 | 0.994 | 0.959 | 1.05 | 1 | 0.869 | 1.01 | 0.999 | 1.01
8 | CCOc1cc(C(C)(C)C)ccc1C1COC(c2c(F)cccc2F)=N1 (stereo not given) | 0.955 | 0.941 | 1 | 1.03 | 1.23 | 0.978 | 0.958 | 1.02 | 0.942 | 0.987 | 0.996 | 0.998 | 1.02 | 1 | 1.08 | 0.932 | 1.01 | 1.04 | 0.891 | 0.878
9 | COC(=O)C(Cl)Cl | 1 | 0.968 | 0.992 | 1 | 1.06 | 1.02 | 0.971 | 0.957 | 0.997 | 0.991 | 0.986 | 1 | 0.989 | 1 | 1.07 | 0.919 | 0.938 | 1.01 | 0.998 | 1
10 | N#Cc1sc2c(=O)c3ccccc3c(=O)c=2sc1C#N | 0.95 | 0.982 | 0.948 | 0.979 | 0.783 | 0.974 | 0.882 | 0.84 | 0.968 | 1.09 | 0.921 | 0.945 | 0.957 | 0.911 | 0.881 | 1.01 | 0.875 | 0.926 | 0.928 | 0.968
11 | CCC1COC(Cn2cncn2)(c2ccc(Cl)cc2Cl)O1 (stereo not given) | 0.893 | 0.992 | 0.935 | 0.976 | 0.938 | 0.982 | 0.956 | 0.976 | 0.994 | 0.94 | 0.982 | 0.988 | 0.96 | 0.755 | 0.917 | 1.1 | 0.92 | 0.983 | 1 | 0.948
12 | CC1(C)C(C(=O)OC(C#N)c2cccc(Oc3ccccc3)c2)C1(C)C (stereo not given) | 0.879 | 0.995 | 0.991 | 0.996 | 0.946 | 0.986 | 1.01 | 0.951 | 1.01 | 0.995 | 1.03 | 1.01 | 0.988 | 1 | 0.928 | 0.909 | 1.04 | 0.959 | 1.15 | 0.965
13 | CCN(CC)N=O | 1 | 1 | 1 | 1.04 | 1.04 | 1.01 | 1 | 1.05 | 1.02 | 0.991 | 1.01 | 1.01 | 1.04 | 0.996 | 0.998 | 1.04 | 0.981 | 0.979 | 1 | 1.01
14 | CP(=O)(O)CC(=O)O | 1.01 | 0.959 | 0.96 | 1.02 | 0.929 | 0.992 | 0.997 | 1.04 | 1.1 | 1.04 | 0.991 | 0.984 | 1 | 1.07 | 0.945 | 1.02 | 0.871 | 0.978 | 0.979 | 0.982
15 | CC(=O)CC(c1ccco1)c1c(O)c2ccccc2oc1=O (stereo not given) | 0.866 | 1.01 | 0.957 | 1 | 1 | 0.98 | 0.968 | 0.95 | 1.02 | 0.967 | 1.01 | 0.994 | 0.987 | 0.985 | 0.986 | 1.03 | 1.05 | 0.978 | 0.958 | 1.01
16 | CCN(C(=O)n1nnn(-c2ccccc2Cl)c1=O)C1CCCCC1 | 0.87 | 0.84 | 0.508 (active) | 0.513 (active) | 0.118 (active) | 0.107 (active) | 0.0622 (active) | 0.988 | 0.992 | 0.925 | 0.942 | 0.969 | 0.989 | 0.956 | 1.01 | 1.01 | 0.827 | 0.97 | 0.682 (active) | 0.411 (active)
